Our source for the z-score and log fold change Tl+ flux values is PubChem BioAssay.

“And” between values parts separate entries of the source, which are not always exact repeats. Equal values may be shown once. Unmarked numbers belong to inactive results. The source made the active and inactive calls.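 The calls were made as follows, unless noted: active = thallium flux through the channel raised or lowered by more than 3 SD from vehicle-only wells, actives on both sides; inactive = the rest.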

Test system in one assay: not listed separately
Nature of the assay: viability rescue of complex I mutant cybrids, primary screen, cell-based, galactose medium, ATP luminescence (AID 1645843;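 active = z-score of at least 1.8 in each of two replicates, scored against plate mean and spread of sample wells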;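 also: positive z means more ATP and so rescue of galactose-driven cybrid death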). Particulars: complex I mutant cybrid cells, 72 h, stronger effect = higher value.
Consider `COCCCOc1ccnc(CS(=O)c2nc3ccccc3[nH]2)c1C` (centres undefined), for which the z-score is -0.225.

Turning to `COc1ccccc1N1CCN(CCCCNC(=O)c2ccc(-c3ccc(C(C)=O)cc3)cc2)CC1`, the z-score was -0.635.

For the compound `Cc1cc(NS(=O)(=O)c2ccc(N)cc2)no1`, the z-score was 0.255.

As to `CCCC(CCC)C(=O)O`, the z-score was 0.57 and 0.76 and 0.71.

Turning to `COc1cc(Cc2cnc(N)nc2N)cc(OC)c1OC`, the z-score is 0.49 and 0.045 and 0.71.

For `COC(=O)C1=C(C)NC(C)=C(C(=O)OCCN(C)Cc2ccccc2)C1c1cccc([N+](=O)[O-])c1` (centres undefined), the z-score is -1.29 and -1.5 and 0.665.

For the compound `C[C@@H](C1=C(CCN(C)C)Cc2ccccc21)c1ccccn1`, the z-score was -0.445.

In the case of `CC(C)(C)NCC(O)c1ccc(O)c(CO)c1` (centres undefined), the z-score was 0.105 and 0.825 and 0.82.

Regarding `CCN(CC)CCOc1ccc(Cc2ccccc2)cc1`, the z-score is -0.96.

For the compound `COc1ccc2cc([C@H](C)C(=O)O)ccc2c1`, the z-score was 0.36 and 0.18 and 0.675.

Consider `COc1c2occc2cc2ccc(=O)oc12`, for which the z-score was 0.975.

As to `NC(=O)c1cccnc1`, the z-score is 0.75 and 0.635.

`CN/C(=C\[N+](=O)[O-])NCCSCc1ccc(CN(C)C)o1`: the z-score was 0.37 and -0.285.

Regarding `CNCCCN1c2ccccc2CCc2ccccc21`, the z-score was -0.895 and -0.71.

`CN1C(=O)CC[C@H]1c1cccnc1`: the z-score was 0.48.

As for `CCCC(=O)Nc1ccc(OCC(O)CNC(C)C)c(C(C)=O)c1` (centres undefined), the z-score is 1.51.

With `O=C(O)CCc1nc(-c2ccccc2)c(-c2ccccc2)o1`, the z-score is 0.9 and 1.19.

On to `CC(C)OC(=O)C(C)(C)Oc1ccc(C(=O)c2ccc(Cl)cc2)cc1`, for which the z-score was -1 and -1.21 and -1.85.

For `CC(C(=O)O)c1cccc(C(=O)c2ccccc2)c1` (centres undefined), the z-score is 0.45 and 0.27 and 0.89.

As for `Oc1ccc(O)cc1`, the z-score was -1.04.

In the next assay the test system is F380Y. Nature of the assay: modulators of BK channel variants, profiling panel, selectivity assay, cell-based, U2OS BacMam, thallium flux, beta subunits (AID 1259406).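 Also: initial slope of Thallos dye fluorescence rise after thallium is added; log ratio against the mean of 0.3% DMSO vehicle wells on the same plate.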 Particulars: at 30 µM.
As for `N=c1nc(N2CCCCC2)cc(N)n1O`, the log fold change Tl+ flux is -0.0693.

Consider `CC(C)NCC(O)COc1cccc2[nH]ccc12` (centres undefined), for which the log fold change Tl+ flux is -0.0071.

In the case of `CCn1cc(C(=O)O)c(=O)c2ccc(C)nc21`, the log fold change Tl+ flux is 0.0464.

With `CN(C)C(=O)C(CCN1CCC(O)(c2ccc(Cl)cc2)CC1)(c1ccccc1)c1ccccc1`, the log fold change Tl+ flux was 0.113 (active).

For the compound `Cc1cc(NS(=O)(=O)c2ccc(N)cc2)no1`, the log fold change Tl+ flux is -0.0179.

As for `CCCC(CCC)C(=O)O`, the log fold change Tl+ flux is -0.0169.

With `COc1cc(Cc2cnc(N)nc2N)cc(OC)c1OC`, the log fold change Tl+ flux was 0.00407.

On to `COC(=O)C1=C(C)NC(C)=C(C(=O)OCCN(C)Cc2ccccc2)C1c1cccc([N+](=O)[O-])c1` (centres undefined), for which the log fold change Tl+ flux is -0.089.

Turning to `O=C(CCCN1CCC(O)(c2ccc(Cl)cc2)CC1)c1ccc(F)cc1`, the log fold change Tl+ flux was 0.00184.

On to `COc1ccc2cc([C@H](C)C(=O)O)ccc2c1`, for which the log fold change Tl+ flux was 0.000985.

Take `COc1c2occc2cc2ccc(=O)oc12`: the log fold change Tl+ flux is -0.0152.

For the compound `NC(=O)c1cccnc1`, the log fold change Tl+ flux is -0.0169.

For the compound `CN/C(=C\[N+](=O)[O-])NCCSCc1ccc(CN(C)C)o1`, the log fold change Tl+ flux is -0.0669.

Turning to `CNCCCN1c2ccccc2CCc2ccccc21`, the log fold change Tl+ flux is 0.121 (active).

Consider `CN1C(=O)CC[C@H]1c1cccnc1`, for which the log fold change Tl+ flux is -0.00809.

For `CCCC(=O)Nc1ccc(OCC(O)CNC(C)C)c(C(C)=O)c1` (centres undefined), the log fold change Tl+ flux was -0.0134.

For the compound `O=C(O)CCc1nc(-c2ccccc2)c(-c2ccccc2)o1`, the log fold change Tl+ flux is 0.0468.

Consider `CC(C)OC(=O)C(C)(C)Oc1ccc(C(=O)c2ccc(Cl)cc2)cc1`, for which the log fold change Tl+ flux is -0.0417.

Turning to `CC(C(=O)O)c1cccc(C(=O)c2ccccc2)c1` (centres undefined), the log fold change Tl+ flux is 0.0438.

Consider `CN1CCN(C2=Nc3cc(Cl)ccc3Nc3ccccc32)CC1`, for which the log fold change Tl+ flux was 0.296 (active).

A further assay concerns F380Y/beta1. The description is as above. Particulars: at 30 µM.
For the compound `N=c1nc(N2CCCCC2)cc(N)n1O`, the log fold change Tl+ flux was 0.0169.

As to `CC(C)NCC(O)COc1cccc2[nH]ccc12` (centres undefined), the log fold change Tl+ flux was 0.0264.

On to `CCn1cc(C(=O)O)c(=O)c2ccc(C)nc21`, for which the log fold change Tl+ flux was 0.00258.

`CN(C)C(=O)C(CCN1CCC(O)(c2ccc(Cl)cc2)CC1)(c1ccccc1)c1ccccc1`: the log fold change Tl+ flux is 0.203 (active).

For the compound `Cc1cc(NS(=O)(=O)c2ccc(N)cc2)no1`, the log fold change Tl+ flux was -0.0321.

Turning to `CCCC(CCC)C(=O)O`, the log fold change Tl+ flux was -0.0195.

In the case of `COc1cc(Cc2cnc(N)nc2N)cc(OC)c1OC`, the log fold change Tl+ flux was 0.057.

With `COC(=O)C1=C(C)NC(C)=C(C(=O)OCCN(C)Cc2ccccc2)C1c1cccc([N+](=O)[O-])c1` (centres undefined), the log fold change Tl+ flux is -0.0357.

As to `O=C(CCCN1CCC(O)(c2ccc(Cl)cc2)CC1)c1ccc(F)cc1`, the log fold change Tl+ flux was 0.0554.

With `COc1ccc2cc([C@H](C)C(=O)O)ccc2c1`, the log fold change Tl+ flux was 0.0107.

For `COc1c2occc2cc2ccc(=O)oc12`, the log fold change Tl+ flux was 0.0099.

For `NC(=O)c1cccnc1`, the log fold change Tl+ flux is -0.0163.

Take `CN/C(=C\[N+](=O)[O-])NCCSCc1ccc(CN(C)C)o1`: the log fold change Tl+ flux was -0.0094.

In the case of `CNCCCN1c2ccccc2CCc2ccccc21`, the log fold change Tl+ flux was 0.022.

In the case of `CCCC(=O)Nc1ccc(OCC(O)CNC(C)C)c(C(C)=O)c1` (centres undefined), the log fold change Tl+ flux is 0.00237.

Regarding `O=C(O)CCc1nc(-c2ccccc2)c(-c2ccccc2)o1`, the log fold change Tl+ flux is 0.171 (active).

Consider `CC(C)OC(=O)C(C)(C)Oc1ccc(C(=O)c2ccc(Cl)cc2)cc1`, for which the log fold change Tl+ flux is -0.0557.

On to `CC(C(=O)O)c1cccc(C(=O)c2ccccc2)c1` (centres undefined), for which the log fold change Tl+ flux is -0.011.

`CN1CCN(C2=Nc3cc(Cl)ccc3Nc3ccccc32)CC1`: the log fold change Tl+ flux is 0.177 (active).
